In the experiment the test system is RARg:RXRa (NR concentration 270 nM, RXRa partner concentration 90 nM). As to the kind of experiment: PBM binding z-score (relative to random genomic background probes); higher = stronger binding; sequences stand for … in GC…GCGATTGACAGCGTAGAATGAAGG
An outline of the steps:
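Ligand-free nuclear receptor dimers were bound for 1 h to custom Agilent 4×180K protein-binding microarrays. Detection used antibodies against each partner (one per run). Binding z-scores rest on regression-normalized fluorescence, with random background probes as the reference.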
On to TCATATAGGCAAACAGGTGAAAGTCCGTAAGTTA, for which the PBM binding z-score was found to be 0.00145. Then TCTGCTAGGTCAGTAGGTCAGCTAACGAGCTGCC, with 4.77. The result for ATCTCTAGGTAACAAGTTCAGTGAGAGAGAGGAC reads 1.4; that for TCGAGTAGGTTTGTCGGGGCATTCAGCCAACATA, -0.206. The result for ATCTCTAGGTAAAAGTTCAGTCAATCCCGAGGAT reads 2.1; that for TCATATAGGTAAGTGCTAGGTGAAAGTCCGATCT, 0.114; that for ATATGTAGGTTATCGGGTCTTTCAGTTTGCGCAT, 0.844. With GCTAGCAGGCCATTTGGGTCACTGAATGACGGGC, the PBM binding z-score came out at 0.989.

Turning to CAAACTAGGCCACGAAAGGTCAAAGTCGAATGAC, the PBM binding z-score turned out to be 6.06.

In turn, TCTTGAAGATCAATAGAGGTTAAGAAAGTGCGCT registered a PBM binding z-score of 0.73. Then AGAAAGAGGTTATACGTAGATCAGGGAAGAAAGT, with 2.21. Then ATATGTAGGTTAAGGGTAATTCAGGTTGGTTCGC, with 1.13; and TAGCCTAGGTCATTCAGGGGCCAGTTTAGAAAGC, with 5.71; and TCAGACAGGTGGAGGTAACTCAGGTACGCAGTCG, with -0.00603.

Take GGAACGAGAGCATTCGAGTTGATAGCATGGCGAT: the PBM binding z-score is -0.435. The result for ACTAGCAGACCAAGGGTCACTCAAGATTAGTCCG reads 3.6. The result for TCAGACAGGTGAAGGTACCTCAGGTACGCAGTCG reads 0.412; that for CGTCAAAGATCAACTAAGGTAACGTAAAGCACGC, 0.743; that for ATCTATAGGTAAGACTCAGTTCAGTGAAGAACGC, 0.524. The result for GCTGCTAGGTCAACAGATGGTCAGCTAAAGCTCG reads 4.81. In turn, TAGCCCAGGTCATTCAGGGGCCAGTATAGAAAGC yielded a PBM binding z-score of 6.39. Then CGACCAAGGTCAAAGGTCAGTGAAGAGATGACGG, with 8.66; and CCGACTGGGGCAGAAGGTTACCATAAGCCAGCCC, with 1.14; and ATCGAAAGGTCGAAGGTTAGTATACCCACCCGAA, with 4.38. Then TCGCGGAGGACACGAAGGTCAGAGCTTTCCAGAG, with 3.06; and CGAACTGGGTCATTGACAGGACAGTGAATAGTAA, with 4.32. CCGACTGGGGCAATGGTTACCATACTCAGTACGA: the PBM binding z-score is -0.0332.

Sequence TCTTGTAGATCAAAGGTAAAGAAAGCCGAAGCCT gave a PBM binding z-score of 0.243. Then TAGCCTAGGTCATTCCGGGGCCAGTATAGAAAGC, with 5.28; and TCATATAGGTAAATGCTAGTTGAAAGTCCGATCT, with 0.306. The result for GCTTACGGGTCAAAGATTATAGCATGAATAGAAT reads 4.65; that for CCTAGTAGGTCAGGAGGTCACACACCGGATATGA, 7.25. The result for TCATAGAGGTAAAGGTGAAAGTCGAACGATATGA reads 1.9; that for ATCTCTAGGTAAAGTACAGTGAAAGATCGATAGA, 0.498; that for GGAACGAGGGCATTCGAGTTGGTAGCATGGCGAT, 0.787. For CTTCCAAGGTCAAGGTCAGTGAAAGAGACTCGAA, the PBM binding z-score worked out at 6.79. For the sequence GGAACGACGGCAAGTTGATAGCAGAGTTTGATGG, the PBM binding z-score was -0.136. The result for CTCGAAAGGTCGGTAGAGGTGAGTATACGGATAA reads 2.89; that for ACTAGAAGGCCAAGTTTGGGTCACTCAAACAAAG, 3.27; that for TGTCAAACTTCAAAGGTAACGTAAGTATCCACAC, 0.654.

The values are drawn from the supplement of paper PMC6555819.
